HEK293 tox: Cytotoxic Profiling in HEK 293 Cell Line of Diverse Libraries Using Quantitative High-Throughput Screening; HEK 293 viability, ATP luminescence (CellTiter-Glo), 48-72 h; Potency, µM (series often up to 115 µM), actives largely listed as inhibitors; 94,000 tested, 6.6% active; AID 1345083, 2018; note: nearly all actives have a fitted effect of over 60% in size
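Cells seeded first (HEK 293, 250 cells/well), then compound added by pintool. Incubation ran 48 or 72 hr at 37 degree Celsius. CellTiter-Glo was added and luminescence imaged after 10 min at room temperature.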
FLuc inh: Firefly luciferase inhibition profiling of diverse chemical library using quantitative high-throughput screening; Luciferin 4-monooxygenase (Photinus pyralis), P08659; Potency, µM (titrated, usually from 115 µM), usual class: inhibitors; AID 1347043, 2019; 76,000 tested, 2.5% active; purified P. pyralis luciferase, luminescence, biochemical; note: nearly all actives have a fitted effect of over 65% in size
Target sequence (P08659 whole entry, looked up): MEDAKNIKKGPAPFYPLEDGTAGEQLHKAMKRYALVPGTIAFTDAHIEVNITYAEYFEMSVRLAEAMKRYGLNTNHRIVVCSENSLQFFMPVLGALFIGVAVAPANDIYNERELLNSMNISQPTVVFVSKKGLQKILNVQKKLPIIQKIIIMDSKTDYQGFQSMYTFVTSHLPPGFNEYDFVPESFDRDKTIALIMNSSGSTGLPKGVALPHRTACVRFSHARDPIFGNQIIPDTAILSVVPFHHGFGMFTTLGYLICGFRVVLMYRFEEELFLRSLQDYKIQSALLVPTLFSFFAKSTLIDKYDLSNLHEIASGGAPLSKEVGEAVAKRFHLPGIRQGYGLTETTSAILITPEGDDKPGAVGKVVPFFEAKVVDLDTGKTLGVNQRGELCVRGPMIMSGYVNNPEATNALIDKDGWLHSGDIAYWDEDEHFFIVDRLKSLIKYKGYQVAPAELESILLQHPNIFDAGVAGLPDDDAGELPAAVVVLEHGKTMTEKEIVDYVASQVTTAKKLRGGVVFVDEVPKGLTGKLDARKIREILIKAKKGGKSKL
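Purified 10nM P. pyralis luciferase with 10uM D-luciferin and 10uM ATP in 50mM Tris acetate pH 7.5, 10mM Mg acetate, 0.01% Tween-20, 0.05% BSA. qHTS titration; luminescence read by CCD imager.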
NPR1 antag: Natriuretic polypeptide receptor (hNpr1) antagonism - Primary qHTS. Potency, µM (doses to about 46.3 µM), hits mostly inhibitors. Atrial natriuretic peptide receptor 1 (Homo sapiens), P16066. 76,000 tested, 1.6% active. HEK293 hNpr1 GloSensor cGMP, ANP-stimulated luminescence; calls by dose curve; note: nearly all actives have a fitted effect of over 60% in size
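Compound pre-incubated 30 min at room temperature on GloSensor-loaded HEK293 cells stably carrying hNpr1 and the pGS-40F cGMP biosensor. Stimulation uses hNppA at 0.1 nM final; luminescence is taken at baseline and 20 min post-agonist.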
3T3 cytotox: Cytotoxic Profiling in NIH 3T3 Cell Line of Diverse Libraries Using Quantitative High-Throughput Screening; NIH 3T3 viability, CellTiter-Glo ATP luminescence, 48-72 h; Potency, µM (titrated, usually from 96.7 µM), usual class: inhibitors; 94,000 tested, 4.3% active; note: nearly all actives have a fitted effect of over 55% in size
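NIH 3T3 cells at 400 cells/well received 23 nL of compound by pintool and were incubated 48 or 72 h at 37 °C. Viability was read as ATP-coupled CellTiter-Glo luminescence.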
NPR1 antag cnf: Natriuretic polypeptide receptor (hNpr1) antagonism - Confirmation; HEK293 hNpr1 cGMP GloSensor luminescence, ANP-stimulated; Potency, µM (titrated, usually from 57.6 µM), usual class: inhibitors; shares compounds with NPR1 antag; 1,400 tested, 76% active; calls by dose curve; note: nearly all actives have a fitted effect of over 70% in size
Npr2 selectivity: Natriuretic polypeptide receptor (hNpr2) antagonism - Subtype selectivity assay; AID 1347046, 2019; Potency, µM (doses to about 57.6 µM), hits mostly inhibitors; 1,400 tested, 67% active; shares compounds with NPR1 antag; HEK293 hNpr2 GloSensor cGMP luminescence, CNP-stimulated; calls by dose curve; note: nearly all actives have a fitted effect of over 70% in size
FLuc counter: Natriuretic polypeptide receptor (hNpr1) antagonism - Confirmation firefly luciferase (FLuc) inhibition counterscreen. shares compounds with NPR1 antag. purified FLuc enzyme, luminescence, Km substrate. Potency, µM (top dose mostly 57.6 µM), actives largely listed as inhibitors. 1,400 tested, 0.7% active
GloSensor ctrl: Natriuretic polypeptide receptor (hNpr1) antagonism - Counterscreen GloSensor control cell line; Potency, µM (highest dose often 57.6 µM), hits mostly inhibitors; AID 1347051, 2019; 1,400 tested, 69% active; HEK293 GloSensor cGMP, SNP-stimulated, luminescence; shares compounds with NPR1 antag; calls by dose curve; note: nearly all actives have a fitted effect of over 70% in size
Numbers stand for hits; i = inactive; ? = inconclusive; nt = no result given. The list is not random: actives were taken first. Their share in the collection is about 11%. Unless noted, calls come from the whole dose curve; as a rule, active = well fitted curve in the direction sought with a large enough effect; inconclusive = small, poorly fitted or top-dose-only effect, or another doubt; inactive = no such curve, though single readings can be large; an effect the other way counts as inactive or inconclusive.

SMILES	HEK293 tox	FLuc inh	NPR1 antag	3T3 cytotox	NPR1 antag cnf	Npr2 selectivity	FLuc counter	GloSensor ctrl
O=C([C@@H]1CCCN1[S+](=O)([O-])c1cccc(C(F)(F)F)c1)N1CCC(N2CCOC2=O)CC1	i	nt	nt	i	nt	nt	nt	nt
O=C(Nc1ccc(F)cc1)c1c[nH]c2cccnc12	?	nt	nt	?	?	?	4.4µM	22µM
O=C(NC1CCCN(c2ccc3nnc(C4CC4)n3n2)C1)c1ccc(F)cc1 (stereo unspecified)	?	nt	nt	i	nt	nt	nt	nt
COc1ccc(C(=O)N2CCCN(c3cc(-c4ccccc4)[nH]n3)CC2)c(OC)c1	40µM	i	?	i	24µM	?	i	24µM
COc1ccc(CNC(=O)c2ccc3c(c2)N(C)C2CCCN2C3=O)c(OC)c1 (stereo unspecified)	?	i	i	i	nt	nt	nt	nt
COCCNC(=O)c1cc(-c2cccc(C(F)(F)F)c2)nc2c1cnn2C	i	nt	nt	i	nt	nt	nt	nt
O=C(c1cccc(Cl)c1)N1CCC(C(=O)N2CCC(N3Cc4cccn4C3=O)CC2)CC1	?	nt	nt	i	nt	nt	nt	nt
COc1ccccc1NC(=O)Cn1c(N2CCc3ccccc3C2)nc(C)cc1=O	?	i	i	?	i	i	i	i
COc1ccc(CN2CCc3nc(C(=O)NCCOc4ccccc4)oc3CC2)cn1	?	i	?	?	44µM	?	i	?
CN(C)Cc1cn2c(=O)n(C)cc(-c3cccc(OC(F)(F)F)c3)c2n1	?	i	i	?	nt	nt	nt	nt
O=C(Nc1ccccc1)N1CC(Oc2ccc(-c3noc(-c4ccncc4)n3)cc2)C1	?	i	11.2µM	i	6.11µM	8.62µM	i	6.11µM
O=C(NC1CCCCCC1)c1ccc2nc(-c3ccncc3)oc2c1	i	nt	nt	i	nt	nt	nt	nt
O=c1c2nc(NCc3cccs3)ccc2ncn1Cc1ccccc1	?	i	i	?	nt	nt	nt	nt
OCC1CCCN(c2ccc(-c3nc(-c4cccc(C(F)(F)F)c4)no3)cn2)C1 (stereo unspecified)	i	i	14µM	?	14µM	17µM	?	17µM
O=C(c1cccc(Cl)c1)N1CCCN(c2ccc3nnc(C4CC4)n3n2)CC1	i	nt	nt	i	nt	nt	nt	nt
Cc1ccccc1SC1CCN(c2cc(C3CC(O)C3)ncn2)CC1 (stereo unspecified)	?	i	2.82µM	?	4.85µM	6.11µM	i	3.85µM
NC(=O)NCc1cn(C2CCN(Cc3cc4ccccc4s3)CC2)nn1	i	i	i	i	nt	nt	nt	nt
OC1CC(c2cc(NCCCn3ccc4ccccc43)ncn2)C1 (stereo unspecified)	?	i	11µM	?	19µM	19µM	i	12µM
COc1ccc(C(=O)N[C@@H]2CCC[C@@H]2C(=O)NCCc2c[nH]c3ccc(OC)cc23)cc1	?	i	i	i	nt	nt	nt	nt
COc1ccccc1OCCNC(=O)C1CCc2ncc(-c3ccc(F)cc3)n2C1 (stereo unspecified)	?	i	?	i	19µM	19µM	i	i
CC(C)c1ccc(CNC(=O)c2ccc(CN3C(=O)NC4(CCOCC4)C3=O)cc2)cc1	?	i	7.1µM	?	19µM	19µM	i	15µM
Cc1ccc2nc(C3CCN(Cc4ccc(C#N)cc4)CC3)[nH]c(=O)c2c1	?	i	?	?	17.2µM	?	i	17.2µM
Cc1nnc2ccc(N3CCC(NC(=O)c4ccccc4)CC3)nn12	i	nt	nt	i	nt	nt	nt	nt
CN(C(=O)C1(c2ccc(Cl)cc2)CCOCC1)C1CCc2ccccc21 (stereo unspecified)	?	nt	nt	?	19.3µM	9.68µM	i	i
CCCCOc1ccc(C(=O)N2CCC(Cc3nc(-c4ccccc4)no3)CC2)cc1	?	i	10µM	?	17µM	14µM	i	12µM
SMILES	HEK293 tox	FLuc inh	NPR1 antag	3T3 cytotox	NPR1 antag cnf	Npr2 selectivity	FLuc counter	GloSensor ctrl
CC(C)CNC(=O)N1CC(Oc2ccc(-c3noc(C4CCOCC4)n3)cc2)C1	?	i	14µM	?	4.8µM	5.4µM	i	4.3µM
Cc1cccc(N2Cc3c(ncnc3N3CCN(C)CC3)N(C)CC2=O)c1	i	nt	nt	i	nt	nt	nt	nt
Cc1cc(NC(=O)c2ccc3c(c2)N(C)C2CCCN2C3=O)ccc1Br (stereo unspecified)	i	?	i	i	nt	nt	nt	nt
Cc1noc(C)c1[S+](=O)([O-])N1CCN(C(=O)c2nc3cccnc3n(CC(C)C)c2=O)CC1	i	nt	nt	i	nt	nt	nt	nt
O=C(Nc1ccc(F)cc1)c1cc2n(n1)CC(c1ccc(Br)cc1)OC2 (stereo unspecified)	?	i	11.2µM	?	?	?	i	?
CN(C)CCNC(=O)c1n[nH]c2c1CN(C(=O)c1cccc(OC(F)(F)F)c1)CC2	i	nt	nt	i	nt	nt	nt	nt
O=C(Nc1ccccc1)N1CCn2c(nn(-c3ccc(C(F)(F)F)cc3)c2=O)C1	45µM	i	?	?	?	?	i	?
COCCN1CCOc2nc(-c3cc4ccccc4o3)ncc2C1=O	?	i	12.6µM	?	9.94µM	9.94µM	0.498µM	7.89µM
NC(=O)CN1C(=O)CO[C@H]2CN(Cc3ccccc3F)C[C@H]21	i	i	i	i	nt	nt	nt	nt
Cc1nn(CCC#N)c(C)c1[C@@H]1C=C[C@@H](NCc2ccc(F)cc2)C1	i	i	i	i	nt	nt	nt	nt
COc1ccc(CC(=O)NCCNC(=O)c2cccc(-c3ncccc3C#N)c2)cc1	i	nt	nt	i	nt	nt	nt	nt
OCC1CN(Cc2ccc(C(F)(F)F)cc2)CC12CCNCC2 (stereo unspecified)	?	i	i	i	nt	nt	nt	nt
O=C(Nc1ccc(Cl)cc1)c1cc(-c2ccc[nH]2)n[nH]1	?	?	i	i	nt	nt	nt	nt

Assay outcomes: PubChem, National Center for Advancing Translational Sciences (NCATS)
